Potency and affinity values are given separately.
system: Klebsiella pneumoniae; conditions: Concentration 20 uM; ASSAY_TEST Inhibition of Bacterial Growth; detection method Absorption (OD600); MEDIA CAMHB; plate type 384well; NBS; CORNING #3640; time 18 hr

Row | SMILES | Inhibition
1 | CN(C(=O)c1cc2c(-c3cncnc3)cccc2[nH]1)c1ccccc1 | 10.84%
2 | Cc1cc(C)nc(-n2nc(C)cc2Nc2ccccc2)n1 | 15.33%
3 | Nc1nccc2ccc(Oc3ccncc3)cc12 | 18.43%
4 | O=C(NC1CCCCC1)N1CCN(Cc2ccc3c(c2)OCO3)CC1 | 10.77%
5 | O=C(N[C@H](Cc1ccccc1)C(=O)Nc1ccccc1N1CCOCC1)c1cccs1 | 11.64%
6 | O=[N+]([O-])c1cn2c(n1)OC[C@@H](OCc1ccc(OC(F)(F)F)cc1)C2 [PRETOMANID] | 14.31%
7 | OC[C@H]1O[C@@H](n2c3ccc(Cl)cc3c3c(-c4cc5ccccc5o4)ncnc32)C(O)[C@H]1O (stereo partly specified) | 8.56%
8 | CC1=Nc2ccc(Cl)cc2C(c2ccccc2)N1CCNC(=O)CN(C)C (stereo unspecified) | 16.36%
9 | Cc1nc2ccccn2c1C(=O)NCc1ccc(Cl)cc1 | 17.8%
10 | CC(=O)Nc1ccc(-c2noc(CC3CCCN(Cc4cccc(F)c4C)C3)n2)cc1 (stereo unspecified) | 14.96%
11 | Nc1nccc2ccc(-c3ccc4nccn4c3)cc12 | 18.72%
12 | COc1cccc(CC(=O)N2CCC(n3c(C)nc4ccc(F)cc43)CC2)c1 | 12.2%
13 | CCCCN(CCCC)c1c(C#N)cc(S(=O)(=O)Nc2ccccc2)cc1C#N | 5.16%
14 | CCN(CC)C(=O)N1CCN(C)CC1 [DIETHYLCARBAMAZINE] | 16.19%
15 | N#Cc1nc(-c2ccccc2F)oc1NCCc1ccccc1 | 12.11%
16 | CCC(=O)Nc1ccccc1C(=O)Nc1ccccn1 | 11.13%
17 | Cc1ccc(S(=O)(=O)Nc2ccc(CN3CCN(C(=O)c4cccc(C#N)c4)CC3)cc2)cc1 | 10.93%
18 | COc1ccccc1OCCCCn1c(C2CC2)nc2ccccc21 | 10.24%

Row | SMILES | Inhibition
19 | COc1ccc(N(CCc2cccc(C)n2)C(=O)C2CCCCC2)cc1 | 6.26%
20 | Nc1ncnc2c1c(-c1cnc3ccccc3c1)nn2CC1CCNCC1 | 4.12%
21 | CCc1nc2ccccc2n1CC(O)COc1cc(C)ccc1Cl (stereo unspecified) | 3.05%
22 | CNC(=O)c1nn(C)c2c1C(C)(C)Cc1cnc(Nc3ccc(N4CCN(C)CC4)cc3)nc1-2 [MILCICLIB] | -10.97%
23 | Cc1nc(-c2cccc(NCc3ccccc3)c2)[nH]c1C | 18.74%
24 | Cc1cc(O)nc(-n2nc(C)cc2C)n1 | 12%
25 | NC(=O)c1cc(-c2ccsc2)ccc1OCCOc1ccccc1 | 14.24%
26 | Cc1ccc(NC(=O)CC2COc3ccccc3O2)cc1Cl (stereo unspecified) | 11.14%
27 | Nc1ncnc2c1c(Cc1cccc3ccccc13)nn2CC1CCNCC1 | -3.02%
28 | Cl.NCC(c1cccs1)S(=O)(=O)c1ccccc1 (stereo unspecified) | -0.58%
29 | Nc1cccnc1Nc1ccc(Cl)cc1 | 2.25%
30 | FC(F)(F)c1nnc2ccc(Cl)nn12 | 7.1%
31 | N#Cc1ccc(-c2ccc(OCC(N)=O)cc2)cc1 | 5.71%
32 | O=C1COCc2ccc(Br)cc2N1Cc1ccc(C(F)(F)F)cc1 | 17.24%
33 | Cc1cc(C)n2nc(C(=O)Nc3cc(C(F)(F)F)ccc3N3CCOCC3)nc2n1 | 15.61%
34 | Cc1nnc(NC(=O)c2cn(-c3ccccc3)nc2-c2ccccc2C)o1 | 13%
35 | COc1ccc(-c2onc(C(F)(F)F)c2-c2ccc(Cl)cc2)c(O)c1 | 9.85%
36 | COc1ccc2nc(C)cc(OCC(=O)NCc3ccccc3)c2c1 | 19.56%

Source: ChEMBL document CHEMBL4513149, “CO-ADD screening of MMV (CH) - MMV compounds” (2021)
